From PubChem
In the library only some 2.5% were active in any assay of this set; here they are far more common.
ULK1 primary: human ULK1 kinase inhibition, primary screen. AlphaScreen Atg13 phosphorylation by ULK1, luminescence. O75385. inhibition, % at 5.96 µM. 1.9% of 30,000 active; in the data active = inhibition above about 43%;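 also: 0% = median of compound wells and 100% = no enzyme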
ASK1 primary: inhibitors of human ASK1 kinase. Q99683. AlphaScreen MKK6 phosphorylation by ASK1, luminescence. inhibition, % at 7.44 µM. 0.99% of 22,000 active. AID 1159602; in the data active = inhibition above about 35%;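 also: 0% = median of compound wells and 100% = no enzyme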
The depositor's hits bear a star; . = no result given.

SMILES	ULK1 primary	ASK1 primary
COc1ccc(CCN2CCC(=O)CC2)cc1OC	-4	.
Oc1ccc(Cl)cc1Cc1ccccc1	-34	.
CC(C)C(=O)NC(Oc1ccccc1C(N)=O)C(Cl)(Cl)Cl (centres undefined)	-3	.
C=C1C[C@@H](c2ccccc2)N2CCCC[C@H]2[C@H]1C	-3	0
NC1CCCC1c1ccccc1 (centres undefined)	-6	.
O=P(Oc1ccccc1)(Oc1ccccc1)N1CCCCC1	0	.
CC[n+]1c(-c2ccccc2)c2cc(N)ccc2c2ccc(N)cc21	62*	.
CCC(Br)(CC)C(=O)NC(N)=O	82*	.
CC(CO)NC(=O)C1C=C2c3cccc4c3c(cn4C)CC2N(C)C1 (centres undefined)	21	.
NCCC(O)C(=O)N[C@@H]1C[C@H](N)[C@@H](OC2O[C@H](CN)[C@@H](O)[C@H](O)[C@H]2N)[C@H](OC2O[C@H](CO)C(O)[C@H]2O)[C@H]1O (some centres undefined)	5	.
Nc1nc(/N=C/c2ccc(N(CCCl)CCCl)cc2)n[nH]1	-6	.
NCCc1cc(O)c(O)cc1O	91*	.
O=C1OC(c2ccc(O)c(S(=O)(=O)O)c2)(c2ccc(O)c(S(=O)(=O)O)c2)c2c(Br)c(Br)c(Br)c(Br)c21	64*	.
O=[N+]([O-])c1ccc(NCCCCNc2ccc([N+](=O)[O-])c3cccnc23)c2ncccc12	-6	.
FC(F)(F)c1cccc(C2CNCCO2)c1 (centres undefined)	-17	.
Oc1cc(Cl)ccc1Oc1ccc(Cl)cc1Cl	44*	.
COc1ccc(Cc2nccc3cc(OC)c(OC)cc23)cc1OC	69*	.
Cc1c(N)nc(C(CC(N)=O)NCC(N)C(N)=O)nc1C(=O)NC(C(=O)NC(C)C(O)C(C)C(=O)NC(C(=O)NCCc1nc(-c2nc(C(=O)NCCC[S+](C)C)cs2)cs1)C(C)O)C(O[C@@H]1O[C@@H](CO)[C@@H](O)[C@H](O)[C@@H]1O[C@H]1O[C@H](CO)[C@@H](O)[C@H](OC(N)=O)[C@@H]1O)c1cnc[nH]1 (some centres undefined)	3	.
